# Pf growth 96h: P. falciparum growth inhibition at 96 hours | P. falciparum luciferase reporter growth, 96 h | Potency, µM (series often up to 28.7 µM), for inactives: top-dose activity change, negative = inhibition, actives largely listed as inhibitors | 320,000 tested, 6.9% active | AID 504834; also: potency is read from the fitted curve at half-maximal effect
#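 Luminescence readout: decreased luciferase signal marks inhibited growth of reporter-expressing P. falciparum in infected red cells (2% hematocrit, 0.05% parasitemia final), exposed to compound two generations (96 h, 37 C, 5% CO2).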
# Sm TGR block: blocks Schistosoma mansoni thioredoxin glutathione reductase; Q962Y6; purified TGR, DTNB reduction, TNB absorbance 405 nm; Potency, µM (top dose mostly 114 µM), for inactives: top-dose activity change, negative = inhibition, actives largely listed as inhibitors; 360,000 tested, 3% active; also: potency is read from the fitted curve at half-maximal effect; nearly all actives have a fitted effect of over 60% in size
#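 First, TGR (20 nM dispensed) and NADPH were mixed with compound. Second, a 15 min room-temperature incubation followed. Third, further NADPH and then DTNB were added to start the reaction. Finally, TNB absorbance was monitored kinetically.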
# FBPA Giardia inh: inhibitors of Giardia lamblia fructose-1,6-bisphosphate aldolase. purified Giardia FBPA. Potency, µM (titrated, usually from 59.6 µM), for inactives: at the highest dose activity, negative = inhibition, actives largely listed as inhibitors. 290,000 tested, 0.71% active; also: potency is read from the fitted curve at half-maximal effect; nearly all actives have a fitted effect of over 55% in size
# Target sequence (A8B2U2 whole entry, looked up): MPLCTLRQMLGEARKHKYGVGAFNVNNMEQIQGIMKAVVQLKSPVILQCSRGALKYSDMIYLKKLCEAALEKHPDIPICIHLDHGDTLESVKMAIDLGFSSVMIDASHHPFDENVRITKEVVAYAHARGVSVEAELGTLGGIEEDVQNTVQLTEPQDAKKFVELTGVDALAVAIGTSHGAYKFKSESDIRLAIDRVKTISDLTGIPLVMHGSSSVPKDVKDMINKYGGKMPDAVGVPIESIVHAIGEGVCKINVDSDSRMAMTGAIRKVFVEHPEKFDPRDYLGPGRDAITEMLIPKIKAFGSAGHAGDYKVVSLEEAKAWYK
#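 40 nM FBPA preincubated 10 min at RT with compound (up to 57.5 uM final), then substrate plus GAPDH/TPI/NAD/arsenate coupling and diaphorase/resazurin added. Fluorescence read after 20 min at RT, 525/598 nm.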
# Pf growth 48h: inhibits P. falciparum growth in the first generation, 48 h; P. falciparum luciferase growth in erythrocytes, 48 h; Potency, µM (series often up to 28.7 µM), for inactives: top-dose activity change, negative = inhibition, hits mostly inhibitors; 310,000 tested, 5.9% active; AID 504832; also: potency is read from the fitted curve at half-maximal effect
#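 First compound was added to culture medium, then infected red cells at 0.1% parasitemia and 2% hematocrit (final). After incubation at 37 C under 5% CO2, luciferase detection reagent was dispensed and light output recorded.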
# HCMV inh: human cytomegalovirus inhibition; HFF cells, HCMV-luciferase reporter, 72 h; hits give low values; AID 1259415; activity change, negative = inhibition, % at 57.5 µM; 410,000 tested, 4.5% active; in the data active = activity change below about -60%; inconclusive = no clear call, values can overlap the other calls; inactive = above about -39%
#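 Steps: HFFs plated, 16 h 37C; compounds added; HCMV-luciferase added to MOI 1 PFU/cell; 72 h 37C; OneGlo reagent, 5 min room temperature; luminescence read, normalized to controls.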
# The depositor's hits bear a star; ? = inconclusive; . = no result shown; ! = not active in a repeat; [ ] = dose if it differs, or a comment. The list is not random: actives were taken first. Their share in the collection is about 14%. Unless noted, calls follow the shape of the dose curve; as a rule, active = well fitted curve in the direction sought with a large enough effect; inconclusive = small, poorly fitted or top-dose-only effect, or another doubt; inactive = no such curve, though single readings can be large; an effect the other way counts as inactive or inconclusive. % is scaled to controls: 0 for no effect and ±100 for the full control effect.
SMILES,Pf growth 96h,Sm TGR block,FBPA Giardia inh,Pf growth 48h,HCMV inh
CSc1cccc(CN2CCCC(CNC(=O)c3ccco3)C2)c1 (stereo not drawn),?,-18%,-3%,?,-28
COc1cc(CNCCc2ccc(S(N)(=O)=O)cc2)ccc1OCC(=O)N1CCCCC1,4.1µM*,-9%,-4%,5%,-13
CCCOc1ccc(/C(O)=C2/C(=O)C(=O)N(CCOC)C2c2cccnc2)cc1 (stereo not drawn),?,-4%,9%,1µM*,-6
CC(=O)[C@]1(O)Cc2c(O)c3c(c(O)c2[C@@H](O[C@H]2C[C@H](N)[C@H](O)[C@H](C)O2)C1)C(=O)c1ccccc1C3=O,2.7µM*,.,-6%,3.8µM*,.
C[C@@H]1C(=O)OC2C[C@@]34[C@H]5C[C@@H](C(C)(C)C)[C@@]36C(O)C(=O)O[C@H]6O[C@@]4(C(=O)O5)[C@]21O (stereo partly drawn),.,.,6%,.,.
c1cncc(CNc2ccc3c(c2)OCO3)c1,-102%,16µM*,?,.,-9
CN(Cc1ccccc1)C(=O)Nc1ccc(Cl)cc1,.,.,.,.,-23
CN1C(=S)SC(C)(C)C1N(O)C(=O)Nc1ccc(Cl)cc1 (stereo not drawn),4%,19%,-18%,?,-24
O=[N+]([O-])c1ccc(Sc2nc3ccccc3[nH]2)c(Cl)c1,.,.,.,.,16
Cc1cc(NC(=O)CSc2nnc(COc3cccc(C)c3C)n2Cc2ccco2)no1,59%,-4%,3%,22%,.
COc1ccc2ccccc2c1CN1CCN(C(=O)c2ccccc2)CC1,78%,28µM*,-15%,?,32
Cc1cccnc1N(C(=O)Nc1ccccc1)C1=NCC(C)(C)S1,-22%,6%,3%,?,2
CCN(CC)CCNC(=O)CCc1c(C)nc2c(c(C)nn2-c2ccc(C)c(C)c2)c1C,23%,-1%,4%,13µM*,-98*
CC(NC(=O)c1ccc2c(c1)OCO2)C(c1cccs1)N1CCN(c2ccccc2)CC1 (stereo not drawn),12µM*,2%,-3%,141%,-11
C[C@]12C[C@H](O)C3[C@@H](CCC4=CC(=O)CC[C@@]43C)[C@@H]1CC[C@@H]2C(=O)CO (stereo partly drawn),.,.,3%,.,.
CCOc1ccc(-c2c[n+]3c(n2-c2ccccc2)CCCCC3)cc1,0.93µM*,0%,-1%,1.2µM*,-98*
O=C(NC(=S)Nc1ccc(S(=O)(=O)NC2CCCCC2)cc1)c1cccs1,?,50µM*,-4%,?,-37
CCOC(=O)C(CCc1ccccc1)NC(C)C(=O)N1Cc2cc(OC)c(OC)cc2CC1C(=O)O (stereo not drawn),12µM*,.,0%,?,.
CC(=O)c1ccc(N2CCN(C(=O)CCC(=O)Nc3ccc4nc(N5CCN(C)CC5)cc(C)c4c3)CC2)cc1,5%,-12%,4%,9.3µM*,1
COc1ccc(OC)c(S(=O)(=O)N2CCCc3ccccc32)c1,-6%,1%,-15%,6%,-102*
CC(C)c1ccc(NC(=O)C(c2ccccc2)N2CCOCC2)cc1 (stereo not drawn),?,1%,-3%,.,-28
O=C(Nc1ccc2nc(SCC(=O)N3CCCC3)sc2c1)c1ccccc1,.,0%,.,.,46
Cc1nnc(NC(=O)c2cc(-c3ccco3)nc3ccccc23)s1,-3%,7.9µM*,.,6%,-5
CC(C)CCCN1C(Nc2ccccc2)=NC[C@@H]1CC(C)C,?,5%,-4%,?,45
CC(C)=CCN1CCN(Cc2cccnc2)CC1CCO (stereo not drawn),?,2%[57.1 µM],0%,15%,13
SMILES,Pf growth 96h,Sm TGR block,FBPA Giardia inh,Pf growth 48h,HCMV inh
Cn1nc(C(=O)NNC(=O)c2cccc(Cl)c2)ccc1=O,.,.,.,.,11
CCc1ccc(OCC(=O)Nc2ccc(S(=O)(=O)N3CCCC3)cc2)c(Br)c1,.,9%,1%,13µM*,-16
CC1CN(C(=O)C(Sc2ccccc2)c2ccccc2)CC(C)O1 (stereo not drawn),10µM*,-3%,1%,9%,8
CCOC(=O)N1CCc2c(sc(NCc3ccc(OCC)cc3)c2C(=O)Nc2ccc(OC)cc2OC)C1,.,-26%,.,.,-80*
COc1ccc(-c2cc(C(F)(F)F)n3nc(C(=O)N(C)Cc4ccccc4)cc3n2)cc1OC,-35%[5.75 µM],-2%,-4%,6.6µM*,-24
CC(=O)Nc1cccc(OCCOc2cccc([N+](=O)[O-])c2)c1,.,.,.,.,-29
CCOC(=O)C[n+]1c(C)sc2ccc(OC)cc21,?,0%,-3%,?,.
CC(=O)Nc1ccc(S(=O)(=O)c2c(N)n(CCN3CCOCC3)c3nc4ccccc4nc23)cc1,0%,-15%,-3%,?,69
CCOC(=O)c1cc(C#N)c(N2CCNCC2)nc1C(F)(F)F,99%,-4%,7%,?,-24
CC1Cn2cc(C(=O)Nc3cccc(C(F)(F)F)c3)c(=O)c3c(Cl)ccc(c32)O1 (stereo not drawn),.,3%,.,.,10
CCCCN1C(=O)C2(NNc3ccccc3O2)c2ccccc21 (stereo not drawn),.,-26%,?,10µM*,46
Cc1nc2ccccc2cc1OCc1ccccc1,76%,10%,-4%,48%,-93*
CN1CCN(C(=O)C2=C[C@@H](c3ccc4c(c3)OCO4)C[C@@H](OCc3ccc(CO)cc3)O2)CC1,-16%,-1%,0%,-12%,?
C=C1C(n2cnc3c(=O)[nH]c(N)nc32)C[C@H](O)[C@H]1CO (stereo partly drawn),6µM*,.,.,?,.
O=C1CC(c2ccccc2Cl)CC(O)=C1C=Nc1ccccc1 (stereo not drawn),-7%,-5%,8%,2%,-73*
Cn1cccc1C(=O)N1CCC[C@@]2(CCN(C(=O)Nc3cccc(C#N)c3)C2)C1,.,.,-4%,.,.
CN1C[C@H](CNC(=O)OCc2ccccc2)C[C@@H]2c3cccc4c3c(cn4C)C[C@H]21,2.9µM*!,-33%,?,10µM*,54
COc1ccc(NC(=O)Nc2cccc(C)n2)cc1,5%,2%,-4%,140%,-19
Cc1cccc(OCC(=O)NNC(=O)CCc2ccccc2)c1,2%,13%,-3%,17%,-22
CCC1=C2CC[C@H]3C(=O)N(CC(=O)OC)C(=O)[C@H]3[C@H]2[C@@]2(Cc3ccccc3)C(=NCCOC)OC(=O)N2C1=O,.,.,-2%,.,.
Cc1ccc(OCCCC(=O)NC2CCCCC2)cc1,?,40µM*,-1%,12%,-12
NC(=S)NN=C(c1ccccc1)c1ccccc1,?,12%,?,?,19
COc1ccc(C(=O)NNC(=O)CSc2nc(C(C)C)nc3ccccc23)cc1,?,2%,-1%,-21%,-65*
O=C(C(Br)=Cc1ccccc1)c1ccccc1,.,.,.,.,-83*
COc1ccc(-n2c(-c3ccc(Br)cc3)c[n+]3c2CCC3)cc1,?,9%,2%,6.6µM*,-92*
